Assays:
Assay in all cases: thermal shift delta Tm vs DMSO control; higher = stronger stabilization (binding)
Conditions in all cases: 12.5 µM; protein concentration 2 µM
LOC_OS02G45750-cb003 = test system: LOC_OS02G45750-cb003
In short: (§1)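 Thermal shift values come from differential scanning fluorimetry on purified rice kinase domains made in E. coli, with melting temperatures obtained from Boltzmann fits. Samples of 19.5 μl held 2 μM kinase, 100 mM potassium phosphate pH 7.5, 150 mM NaCl, 10% glycerol, 5 × SYPRO Orange and compound in DMSO, and were heated from 25°C to 95°C at 0.05°C/s. Each shift is a triplicate mean relative to the DMSO-only protein sample.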

LOC_OS02G54510-cb004 = test system: LOC_OS02G54510-cb004
In short: as §1

LOC_OS03G04050-cb001 = test system: LOC_OS03G04050-cb001
In short: as §1

LOC_OS03G12390-cb001 = test system: LOC_OS03G12390-cb001
In short: as §1

LOC_OS03G27990-cb004 = test system: LOC_OS03G27990-cb004
In short: as §1

LOC_OS03G50450-cb001 = test system: LOC_OS03G50450-cb001
In short: as §1

LOC_OS03G50810-cb003 = test system: LOC_OS03G50810-cb003
In short: as §1

LOC_OS04G35114-cb001 = test system: LOC_OS04G35114-cb001
In short: as §1

LOC_OS04G38480-cb003 = test system: T1, LOC_OS04G38480-cb003
T1 sequence (whole entry): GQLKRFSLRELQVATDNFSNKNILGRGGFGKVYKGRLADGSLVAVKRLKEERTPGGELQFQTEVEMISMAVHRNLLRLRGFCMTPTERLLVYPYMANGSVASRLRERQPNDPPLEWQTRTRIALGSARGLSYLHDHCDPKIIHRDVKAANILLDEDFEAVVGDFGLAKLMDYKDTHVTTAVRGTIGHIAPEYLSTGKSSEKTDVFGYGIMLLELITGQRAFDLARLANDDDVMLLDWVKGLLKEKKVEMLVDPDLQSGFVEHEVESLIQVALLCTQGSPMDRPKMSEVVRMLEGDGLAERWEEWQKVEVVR
In short: as §1

LOC_OS04G41100-cb001 = test system: T2, LOC_OS04G41100-cb001
T2 sequence (whole entry): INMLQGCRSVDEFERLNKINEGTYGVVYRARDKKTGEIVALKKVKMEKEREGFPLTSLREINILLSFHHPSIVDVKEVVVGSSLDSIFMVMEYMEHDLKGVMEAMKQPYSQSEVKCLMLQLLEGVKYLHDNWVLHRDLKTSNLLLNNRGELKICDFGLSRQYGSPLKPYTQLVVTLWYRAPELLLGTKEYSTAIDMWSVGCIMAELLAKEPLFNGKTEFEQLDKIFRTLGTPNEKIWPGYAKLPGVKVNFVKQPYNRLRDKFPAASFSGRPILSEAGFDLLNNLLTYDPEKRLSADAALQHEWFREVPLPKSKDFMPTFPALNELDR
In short: as §1
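Also: purified Escherichia coli-expressed rice kinase domain construct.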

SMILES	thermal shift delta Tm (LOC_OS02G45750-cb003) [°C]	thermal shift delta Tm (LOC_OS02G54510-cb004) [°C]	thermal shift delta Tm (LOC_OS03G04050-cb001) [°C]	thermal shift delta Tm (LOC_OS03G12390-cb001) [°C]	thermal shift delta Tm (LOC_OS03G27990-cb004) [°C]	thermal shift delta Tm (LOC_OS03G50450-cb001) [°C]	thermal shift delta Tm (LOC_OS03G50810-cb003) [°C]	thermal shift delta Tm (LOC_OS04G35114-cb001) [°C]	thermal shift delta Tm (LOC_OS04G38480-cb003) [°C]	thermal shift delta Tm (LOC_OS04G41100-cb001) [°C]
CCOc1cc(N2CCC(O)CC2)ccc1Nc1ncc2c(n1)N(C)c1ccccc1C(=O)N2C	-0.35	-0.02	0.11	2.48	-0.12	0.38	0.11	0.71	1.18	0.38
Nc1cccc(S(=O)(=O)N2CCCN(S(=O)(=O)c3ccc4c(c3)OCCO4)CC2)c1	0.54	0.12	0.38	0.13	0.13	0.24	0.28	0.8	1.86	0.33
Cc1cc(CS(=O)(=O)c2ccccc2)cc(OCc2ccc(CN3CCC[C@@H]3CO)cc2)c1	-0.41	0.16	0.65	-0.25	0.41	0.6	0.23	0.57	0.83	0.44
CC#CC(=O)N1CCC[C@H]1c1nc(-c2ccc(C(=O)Nc3ccccn3)cc2)c2c(N)nccn12 [Acalabrutinib (ACP-196)]	1.09	0.55	0.39	-0.37	0.24	0.4	0.38	0.89	1.22	0.5
Cc1ccc(Nc2nccc(N(C)c3ccc4c(C)n(C)nc4c3)n2)cc1S(N)(=O)=O	3.91	1.36	0.35	1.04	0.21	0.3	1.55	4.77	1.08	3.24
COc1ccc(-c2ccc3ncc4c(c3c2)n(-c2ccc(N3CCNCC3)c(C(F)(F)F)c2)c(=O)n4C)cn1	1.22	0.44	0.36	-0.28	0.61	0.72	2.17	7.13	1.98	0.01
Nc1nc(N)c2nc(-c3cccc(O)c3)c(-c3cccc(O)c3)nc2n1	0.83	0.31	0.2	0.79	1.44	0.33	0.34	0.99	1.12	0.63
Cc1cc(NC(=O)c2cccc(NC(=O)/C=C/CN(C)C)c2)ccc1Nc1nccc(-c2cccnc2)n1	3.5	0.3	1.05	2.05	0.81	1.19	1.1	1.79	1.17	0.83
CNC(=O)c1nn(C)c2c1C(C)(C)Cc1cnc(Nc3ccc(N4CCN(C)CC4)cc3)nc1-2	7.62	0.71	0.62	-0.14	1.08	0.91	4.16	7.06	1.96	0.65
O=C(Cc1ccc(-c2ccc(OCCN3CCOCC3)cc2)cn1)NCc1ccccc1	0.29	0.08	0.31	0.07	0.38	0.47	0.43	0.43	0.12	0.27
COc1cc2nccc(Oc3ccc(NC(=O)c4cn(C(C)C)c(=O)n(-c5ccc(F)cc5)c4=O)cc3F)c2cc1OC	1.35	0.3	0.61	0.23	0.52	0.71	1.15	0.49	3.7	0.44
Clc1ccc(C2(c3ccc(-c4cn[nH]c4)cc3)CCNCC2)cc1	-0.2	0.04	0.31	0.47	0.05	0.32	0.32	0.57	0.33	0.38
COc1ccc(S(=O)(=O)N(CCO)c2ccccc2CN(C)C/C=C/c2ccc(Cl)cc2)cc1 [KN-93 Phosphate]	0.73	-0.27	0.31	-0.19	0.2	0.48	0.29	0.92	1.75	0.58
CCCCOc1c(C(=O)c2c(F)cc(C)cc2F)c[nH]c2nncc1-2	0.73	0.14	0.23	2.18	0.03	-0.21	0.46	0.65	0.81	0.49
Cn1c(=O)c(F)c(Nc2ccc(I)cc2F)c2c(=O)n(C[C@@H](O)CO)cnc21	1.03	0.28	0.51	0.07	0.21	0.15	0.78	0.35	0.83	0.43
CCCCNc1ncc(-c2ccc(CN3CCOCC3)cn2)c(NC2CCC(O)CC2)n1 (stereo not given)	13.7	0.36	0.34	2.88	1.94	1.29	5.33	7.84	3.1	0.46
CCn1c2ccccc2c2cc(Nc3ccnc(NCCCN4CCOCC4)n3)ccc21	0.77	0.13	0.05	-0.48	0.11	0.22	0.04	1.09	1.71	0.46
N#Cc1ccc2ncnc(NCCc3ccccc3)c2c1 [Senexin A]	1.15	0.03	0.34	1.84	0.37	0.68	0.83	1.3	1.69	0.25
CN(C)CCOc1ccc(-c2nc(-c3ccncc3)c(-c3ccc4c(c3)CC/C4=N\O)[nH]2)cc1	0.22	0.08	0.13	-0.23	0.06	0.04	0.55	0.33	0.74	0.3
COc1ccc([C@@H]2OC[C@H]3[C@@H]2CO[C@@H]3c2ccc(O[C@@H]3O[C@H](CO)[C@@H](O)[C@H](O)[C@H]3O)c(OC)c2)cc1OC [Forsythin]	0.82	-0.05	0.35	0.34	0.18	0.11	0.2	-0.23	-0.32	-0.14

From the supplement of paper PMC9694430
